Screens (PubChem)
Shiga inhibitor = A qHTS for Small Molecule Inhibitors of Shiga Toxin. Vero cells, Shiga toxin protein synthesis inhibition reporter. inhibition, % at 38.7 µM. hit rate 9.2% among 290,000. AID 2315, 2010; in the data active = inhibition mostly above about 28%, no sharp cut-off; inactive = mostly below about 43%
NS1 function inh = qHTS Assay for Inhibitors of Influenza NS1 Protein Function; Potency, µM (doses to about 46.1 µM); hit rate 0.4% among 270,000; AID 2326, 2010; note: actives are rising curves; nearly all actives have a fitted effect of over 50% in size
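In this qHTS, NS1 from influenza A is expressed in budding yeast, where it slows growth. Cells are switched from glucose to 2% galactose medium (pH 6.0, -URA), treated with compound, and growth recovery is read at OD600.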
SARS PLP yeast = qHTS of Yeast-based Assay for SARS-CoV PLP; hit rate 0.19% among 330,000; AID 485353, 2010; Potency, µM (top dose mostly 32.9 µM), actives largely listed as activators; S. cerevisiae expressing SARS-CoV PLpro, growth rescue; note: nearly all actives have a fitted effect of over 55% in size
Cycloheximide cs = Cycloheximide Counterscreen for Small Molecule Inhibitors of Shiga Toxin; max response, %; hit rate 12% among 300,000; cell reporter, cycloheximide protein synthesis inhibition counterscreen; AID 2314, 2010; in the data active = max response mostly above about 13%, no sharp cut-off; inactive = mostly below about 14%; note: read at 38.3 µM for the half of the compounds with a filed dose
Flu NS1 inh = Assay for Inhibitors of Influenza NS1 Protein Function: Hit Validation; shares compounds with NS1 function inh; influenza NS1 function cell assay, 15-point titration; activity change, negative = inhibition, % at 32.9 µM; 1,400 tested, under 10 active; AID 492980, 2010
Each line names hits and unclear results; the compound was inactive in the other large screens (follow-up assays come after a bar, where shown). Compounds with a hit are over-represented: about 12% of the library has one in this group of screens. Unless noted, calls come from the whole dose curve.

Cc1ccc(N2C(=O)CC(N(O)C3CC(=O)N(c4ccc(C)cc4)C3=O)C2=O)cc1 (centres undefined)	NS1 function inh 20µM | Flu NS1 inh inconclusive
Cc1c(NC(=O)c2cccs2)cccc1-c1nc2ccccc2s1	none
Cc1ccc(O)c(N=Nc2nccs2)c1	none (no result: Shiga inhibitor, NS1 function inh, Cycloheximide cs)
COc1ccc(NC2CCCN(C(=O)CCc3ccccc3F)C2)cc1 (centres undefined)	none
COc1cc(CNc2nnnn2C)ccc1OCc1c(F)cccc1Cl	none
O=C(O)c1ccc(-c2ccc(-c3ccccc3)cc2)o1	none (no result: NS1 function inh, SARS PLP yeast)
Cn1c(SCC(=O)c2ccc3c(c2)Cc2ccccc2-3)nnc1-c1cccc(N)c1	NS1 function inh inconclusive, Cycloheximide cs 20 | Flu NS1 inh inactive
CCOC(=O)C1CCN(C2CCN(C(=O)c3oc4c(F)cccc4c3C)CC2)CC1	none
O=C(C1CCCN(S(=O)(=O)c2cccc3nonc23)C1)N1CCC(Cc2ccccc2)CC1 (centres undefined)	NS1 function inh 10µM (no result: SARS PLP yeast) | Flu NS1 inh inactive
COc1cc(/C=C\C(=O)NCc2ccc3c(c2)cc(C)n3C)cc(OC)c1OC	NS1 function inh inconclusive | Flu NS1 inh inactive
CCOC(=O)c1ccc(NC(=O)CC2COc3ccccc3O2)cc1 (centres undefined)	none (no result: NS1 function inh)
Cc1cccc(C(=O)OCC(=O)NC(=O)Cc2ccccc2)c1O	none
COc1ccc(-n2nc(C(=O)NCC(=O)N3CCOCC3)c3ccccc3c2=O)cc1OC	none
O=c1cc[nH]c2ccc([N+](=O)[O-])cc12	none (no result: NS1 function inh)
Cn1c(=O)[nH]c(=O)c2c1nc(Br)n2CC(O)COc1ccccc1 (centres undefined)	NS1 function inh 7.1µM | Flu NS1 inh inactive
N#CCSCC(=O)Nc1ccc(F)cc1	NS1 function inh 14µM | Flu NS1 inh inactive
O=C(Cc1ccccc1[N+](=O)[O-])NNC(=O)Nc1ccc2c(c1)OCO2	none
COc1cc(CNC(C)(C)CO)ccc1OCC(=O)NC(C)(C)C	none
O=C1CCC(C(=O)N2CCCCCC2)CN1CCc1ccc(Cl)cc1 (centres undefined)	NS1 function inh 2µM | Flu NS1 inh inactive
CC(C)CC1(C(=O)NCCN2CCOCC2)C=CCN1C(=O)c1ccccc1 (centres undefined)	none
COc1ccc(/C=N/N2C(=O)CN(C(=O)c3ccccc3)C2c2ccc(OC)cc2)cc1 (centres undefined)	none
O=C(/C=C/c1ccco1)NC(=S)Nc1cccc([N+](=O)[O-])c1	NS1 function inh 22µM | Flu NS1 inh inactive
COc1ccc(/C=N/NC(N)=S)cc1OC(=O)c1cccc2ccccc12	Shiga inhibitor 56, NS1 function inh 2.2µM, SARS PLP yeast inconclusive, Cycloheximide cs 23 | Flu NS1 inh inconclusive
CCOC(=O)c1c(NC(=O)CN2C(=O)NC(C)(c3ccccc3)C2=O)sc(C)c1C (centres undefined)	none
Cc1ccc(C(C)C)c(OCc2ccc(C(=O)N/N=C/c3ccc(O)c(O)c3)cc2)c1	Shiga inhibitor 59, NS1 function inh 13µM, Cycloheximide cs 14 | Flu NS1 inh inactive
COCC(C)n1c(C)cc(C(=O)CSc2nc(C)c(C)c(C)n2)c1C (centres undefined)	NS1 function inh inconclusive | Flu NS1 inh inactive
Cc1nc2ccc(S(=O)(=O)Nc3cccc(-c4nc5cccnc5s4)c3)cc2s1	NS1 function inh 11µM | Flu NS1 inh inactive
O=C(NCCCn1ccnc1)C1CCN(S(=O)(=O)c2cc([N+](=O)[O-])ccc2Cl)CC1	none (no result: Shiga inhibitor, NS1 function inh, Cycloheximide cs)
CCN(CC)c1ccc(C=C(c2nnnn2-c2ccccc2)c2nnnn2-c2ccccc2)cc1	NS1 function inh 7.9µM | Flu NS1 inh inactive
CCCCC1CCC(c2nc(-c3cccnc3)no2)CC1 (centres undefined)	none
O=c1c(-c2nc3ccccc3s2)cccn1Cc1ccc(Cl)cc1	none
COc1ccc(/C=C(/NC(=O)c2ccccc2)C(=O)N2CCOCC2)cc1OC	NS1 function inh inconclusive | Flu NS1 inh inactive
COCCNC(=O)Cn1c(=O)n(Cc2ccc(C(=O)NCc3ccco3)cc2)c(=O)c2ccccc21	NS1 function inh inconclusive, SARS PLP yeast inconclusive | Flu NS1 inh inactive
CC(/C=C/c1ccc(N(C)C)cc1)=N\N=C1\NC(=O)CC(C(=O)Nc2ccccc2)S1 (centres undefined)	Shiga inhibitor 63, NS1 function inh 7.9µM, Cycloheximide cs 49 | Flu NS1 inh inactive
Cc1cc(Cl)ccc1OC(C)C(=O)NN1C(=O)c2ccccc2C1=O (centres undefined)	none
CCC(C)Sc1ccc([C@@H]2[C@H]3C(=O)N(CC)C(=O)[C@H]3[C@]3(C(=O)OC)CCCN23)cc1OC (some centres undefined)	none (no result: Shiga inhibitor, NS1 function inh, Cycloheximide cs)
CCC1CCCCN1CCNC(=O)CCS(=O)(=O)c1ccc(Br)cc1 (centres undefined)	none
Cc1sc2nc(CSCC(=O)NC3(C#N)CCCCC3)[nH]c(=O)c2c1C	none (no result: Shiga inhibitor, NS1 function inh, Cycloheximide cs)
CCOC(=O)C1=C(c2ccccc2)NC(SCC(=O)Nc2cccc(C)c2)=C(C#N)C1c1ccco1 (centres undefined)	NS1 function inh inconclusive | Flu NS1 inh inactive
CCn1nc(C(=O)OCc2cccc(S(=O)(=O)N(C)C)c2)c2ccccc2c1=O	NS1 function inh inconclusive | Flu NS1 inh inconclusive
O=C(CN1CCN(S(=O)(=O)c2ccc(F)c(Cl)c2)CC1)N1CCNC1=O	none (no result: Shiga inhibitor, NS1 function inh, Cycloheximide cs)
CC(=O)Nc1ccc(/C(C)=N/Nc2nc(Nc3cccc4ccccc34)nc(N3CCOCC3)n2)cc1	NS1 function inh 4.5µM | Flu NS1 inh inconclusive
O=C(O)/C=C/c1ccc(S(=O)(=O)NCc2ccco2)cc1	none (no result: NS1 function inh)
CC1=C(C(=O)N2CCCC(N3CCN(c4ccccc4C)CC3)C2)OCCO1 (centres undefined)	NS1 function inh 2.5µM | Flu NS1 inh inactive
Cc1ccsc1/C=C(\C#N)C(=O)NCc1ccco1	none
COc1ccccc1NC(=O)c1cc2ccc(O)cc2o/c1=N\O	none
O=C(NN=C1CCCC1)c1cc(-c2ccccc2)n[nH]1	none
O=C(Cc1ccccc1)NCCN1CCCC1	NS1 function inh 2.8µM | Flu NS1 inh inactive
O=C(O)c1cccc(CN2C(=O)CSC2=O)c1	NS1 function inh 22µM | Flu NS1 inh inactive
COc1cccc(N(C(=O)Cn2nnc(-c3ccc(C)cc3)n2)C(C(=O)NC(C)(C)C)c2c[nH]c3ccccc23)c1 (centres undefined)	NS1 function inh inconclusive | Flu NS1 inh inactive
O=c1cc(N2CCc3ccccc32)[nH]c(=O)n1-c1ccc(Br)cc1	NS1 function inh 6.3µM | Flu NS1 inh inactive
CCN1CCN(C(=O)/C=C/c2ccccc2[N+](=O)[O-])CC1	none
CCOc1ccc(N2C(=O)CC(Sc3nc(C)cc(C)c3C#N)C2=O)cc1 (centres undefined)	NS1 function inh 13µM | Flu NS1 inh inactive
COc1cccc(OC)c1C(=O)Nc1nc(-c2ccccc2)cs1	NS1 function inh 13µM (no result: Shiga inhibitor) | Flu NS1 inh inactive
O=C(CCc1nnc(-c2ccc3c(c2)OCO3)o1)N(Cc1ccncc1)CC1CCCO1 (centres undefined)	none
CCc1ccc(-c2cc(C)no2)cc1S(=O)(=O)N1CCCN(Cc2ccc(F)cc2)C1	none
COc1ccc(N2CCN(S(=O)(=O)c3ccc(OC)c(C(=O)N4CCCCC4)c3)CC2)cc1	none
